Screening results (PubChem BioAssay)
In the library only some 19% were active in any assay of this set; here they are far more common.
ELG1 repair inh – ELG1-dependent DNA repair inhibition; HEK293T ELG1-luciferase reporter, luminescence, 16 h; DNA damage induced by 5-fluorouridine; AID 504467; 330,000 tested, 2.3% active; Potency, µM (top dose mostly 46.1 µM), for inactives: at the top dose activity change, negative = inhibition, usual class: inhibitors; also: potency is read from the fitted curve at half-maximal effect; nearly all actives have a fitted effect of over 55% in size
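Luminescence from the luciferase reporter, measured 30 min after ONE-Glo reagent at room temperature, was the read-out. Beforehand, 2,000 cells per well were exposed for 16 hr at 37 °C to 5-fluorouridine together with compound or vehicle.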
IL1B secr inh – inflammasome signaling inhibition, IL-1 beta readout; 360,000 tested, 4.7% active; activity change, % at 57.5 µM; THP-1 LPS/ATP IL-1B secretion, AlphaLISA, 16 h; hits give low values; AID 743279; in the data active = activity change below about -50%; inconclusive = mostly about -30% to -49%
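THP-1 cells pretreated 1 hr with compounds (up to 57.5 uM final), then stimulated with LPS (250 ng/mL final) plus ATP (1.25 mM final); secreted IL-1B measured by AlphaLISA after 16 hr, decreased signal indicating inhibition.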
HT1080-NT tox – kills 2HG-producing HT-1080-NT fibrosarcoma cells; HT-1080-NT fibrosarcoma viability, CellTiter-Glo ATP luminescence, 48 h; 360,000 tested, 1.6% active; Potency, µM (series often up to 46.1 µM), inactives show at the top dose activity, negative = less viability, actives largely listed as cytotoxic;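 also: NT is the 2HG producing partner of a matched IDH1 knockdown line; potency is read from the fitted curve at half-maximal effect; 0% = DMSO-treated cells and -100% = media-only wells without cells; nearly all actives have a fitted effect of over 55% in size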
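Viability of the 2HG-overproducing fibrosarcoma line after 48 hours of compound exposure at 37 degrees C was determined by luminescence with CellTiter-Glo, and concentration-effect curves were then fitted and categorized.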
DT40 TDP1 CPT – growth inhibition of DT40 Tdp1-/-;hTDP1 cells with camptothecin (screen for TDP1 inhibitors). chicken DT40 Tdp1-/-;hTDP1 cells + 20 nM CPT, ATP luminescence, 48 h. Potency, µM (top dose mostly 46.2 µM), for inactives: top-dose activity change, negative = growth inhibition, usual class: inhibitors. 420,000 tested, 12% active; also: potency is read from the fitted curve at half-maximal effect; nearly all actives have a fitted effect of over 55% in size
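Chicken DT40 Tdp1-/- cells complemented with human TDP1, 400 cells/well, exposed to compounds plus 20 nM camptothecin for at least 48 h at 37 C; viability read as ATP content by CellTiter-Glo luminescence.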
HT1080 IDH1KD tx – kills HT-1080 cells with IDH1 knockdown; HT-1080 IDH1 knockdown viability, ATP luminescence, 48 h; Potency, µM (highest dose often 46.1 µM), for the others: top-dose activity, negative = toxicity, usual class: cytotoxic; 360,000 tested, 2% active;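 also: potency is read from the fitted curve at half-maximal effect; 0% = DMSO wells and -100% = cell-free medium wells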
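Using the IDH1-knockdown HT-1080 line run in the same batch and compound series as the NT line, viability after 48 h at 37 °C was determined by CellTiter-Glo luminescence and expressed as % activity.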
TDP1 cell noCPT – qHTS for Inhibitors of human tyrosyl-DNA phosphodiesterase 1 (TDP1): qHTS in cells in absence of CPT | Potency, µM (titrated, usually from 46.2 µM), for the others: top-dose activity change, negative = growth inhibition, most hits filed as inhibitors | 420,000 tested, 15% active | AID 686978, 2013 | DT40 Tdp1-/- hTDP1 cells, no CPT, ATP luminescence, 48 h; also: potency is read from the fitted curve at half-maximal effect; nearly all actives have a fitted effect of over 55% in size
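Readout: luminescence from CellTiter-Glo after 30 min in the dark at RT. Cells: DT40 Tdp1-/- with stable hTDP1, 400/well. Exposure: compounds alone, ≥48 hr, 37 °C.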
The depositor's hits bear a star; i = inactive; ? = inconclusive; nt = no result shown; [ ] = dose if it differs, or a comment. Unless noted, calls follow the shape of the dose curve; as a rule, active = well fitted curve in the direction sought with a large enough effect; inconclusive = small, poorly fitted or top-dose-only effect, or another doubt; inactive = no such curve, though single readings can be large; an effect the other way counts as inactive or inconclusive. Unless noted, % is scaled to controls: 0 for no effect and ±100 for the full control effect.

SMILES | ELG1 repair inh | IL1B secr inh | HT1080-NT tox | DT40 TDP1 CPT | HT1080 IDH1KD tx | TDP1 cell noCPT
Cc1cc(C)c2cc(C#N)c(NCCCNC(=O)CCC(=O)O)nc2c1 | 9% | -14 | 5% | 0% | -1% | -27%
Cc1ccc(-c2c[n+](CC(=O)N3c4ccccc4Sc4ccccc43)c3n2CCC3)cc1 | ? | -58* | ? | 5.2µM* | ? | 5.2µM*
CSC1=N/C(=C\c2cccc(Cl)c2)C(=O)N1N(C)C | -2% | 5 | 16% | ? | 18% | 21µM*
C[C@H]1COC(=O)[C@H](Cc2ccc(F)cc2)CC/C=C/C[C@@H](CC(=O)N[C@@H](CO)Cc2ccccc2)C(=O)N1 | 0% | -1 | 0% | 12µM* | 0% | 16µM*
Cc1ccc(/C=C/c2onc(C)c2S(=O)(=O)N2CCC(C(=O)Nc3ccc(C)c(N(C)C)c3)CC2)cc1 | nt | nt | nt | 8.2µM* | nt | 9.2µM*
Cc1ccccc1-n1nnnc1SCC(N)=O | -22% | 12 | 10% | 17% | 7% | -3%
O=C(C1CCN(S(=O)(=O)N2CCCCC2)CC1)N1CCCCC1 | 5% | 15 | 6% | -2% | -5% | 6%
COc1ccc(/C=N/Nc2nnc(Cc3ccc(OC)c(OC)c3)c(=O)[nH]2)cc1 | ? | 9 | -29% | 26µM* | -23% | 16µM*
COc1ccc(C)cc1S(=O)(=O)N1CCCC(C(=O)NCc2ccccn2)C1 (stereo unspecified) | -6% | i | 2% | 2% | -8% | -5%
C[N+](C)(C)CC(=O)N/N=C/c1c2ccccc2cc2ccccc12 | 9% | -9 | -2% | 2% | 1% | -5%
COc1ccc(Sc2ccc(NC(=O)c3ccccc3Cl)cc2C#N)cc1 | ? | -11 | ? | ? | ? | 13µM*
CNC(=O)C[C@@H]1C(=O)N(CCc2ccccc2)CC1(C)C | nt | 10 | -2% | 22% | 8% | -11%
CC(C)c1ccc(/C=C(\C#N)c2nc(-c3ccc(O)cc3)cs2)cc1 | nt | nt | nt | 3.3µM* | nt | 2.6µM*
Cc1ccc(-c2nc3cccnc3o2)cc1NC(=O)COc1ccc(Cl)cc1C | -7% | -1 | -1% | ? | -2% | ?
Cc1ccn2c(Nc3ccc4c(c3)OCO4)c(-c3ccc(C)o3)nc2c1 | nt | nt | nt | 15µM* | nt | ?
O=C(NCC1Cc2cc(-c3cncnc3)cc(Cl)c2O1)c1cccc(Cn2cccn2)c1 (stereo unspecified) | nt | nt | nt | 3%[9.04 µM] | nt | -25%
CN1C(=O)[C@H]2[C@@H](c3ccc(C(F)(F)F)cc3)N[C@]3(CCCN(Cc4ccc(Cl)cc4)C3=O)[C@H]2C1=O | nt | 11 | 10% | 1% | 12% | 16µM*
Cn1nc(C2CC2)cc1NC(=O)C1(C)CCN1C(=O)CC(c1ccccc1)c1ccccc1 (stereo unspecified) | nt | -14 | 2% | 23µM* | 0% | 13µM*
Cc1ccc(NC(=O)CN2C(=O)NC(Cc3c[nH]c4ccccc34)C2=O)cc1S(=O)(=O)N1CCCCC1 (stereo unspecified) | ? | ? | -28% | 21µM* | -28% | 21µM*
Cc1ccc2cc(CN(CC(C)C)S(=O)(=O)c3ccccc3)c(=O)[nH]c2c1 | ? | 1 | 2% | ? | -2% | ?
Cc1cccc(Sc2nc(-c3ccccc3)ncc2C(=O)O)c1 | ? | 34 | -1% | -6% | -8% | ?
CC1(C)CC(=O)c2cc(-c3nc(-c4ccc(Cl)cc4)cs3)c(=O)[nH]c2C1 | nt | nt | nt | ? | nt | 0%
CCc1ccc(N2C(=O)CC(c3cc(OC)ccc3OC)C3=C2COC3=O)cc1 (stereo unspecified) | nt | nt | nt | -25% | nt | ?
COc1ccc(/C=C(/C#N)c2nc(-c3ccc(Br)cc3)cs2)cc1 | nt | nt | nt | ? | nt | 23µM*
C=CCN=c1scc(C)n1/N=C/c1ccc(O)c(O)c1 | ? | 44 | -14% | 16µM* | -21% | 7.3µM*
SMILES | ELG1 repair inh | IL1B secr inh | HT1080-NT tox | DT40 TDP1 CPT | HT1080 IDH1KD tx | TDP1 cell noCPT
Cc1c(C)c2c(cc(C)c3c(-c4ccc(Br)cc4)coc32)oc1=O | nt | nt | nt | 3% | nt | -1%
CCN(CC)S(=O)(=O)c1cccc(C(=O)N/N=C/c2ccc(O)c(O)c2O)c1 | -14% | 35 | ? | 15µM* | ? | 16µM*
COc1ccc(OC)c(-c2cc(C(=O)NC(C)c3ccccc3)no2)c1 (stereo unspecified) | nt | nt | nt | 4.1µM* | nt | 4.1µM*
CN(C)S(=O)(=O)c1cccc(NC(=O)c2ccc(N3CCOCC3)c([N+](=O)[O-])c2)c1 | 18µM* | -7 | -16% | 16µM* | -10% | ?
O=C(Nc1nc(-c2cccs2)cs1)c1cccc(S(=O)(=O)N2CCCCC2)c1 | ? | 0 | -3% | ? | -21% | 26µM*
CC(C)Oc1ccc(C(=O)OCC(=O)NC(=O)NC2CCCC2)cc1 | 2% | 27 | 0%[9.24 µM] | -18% | -2% | 14%
CCN(CC)CCNC(=O)Cn1nc(C)c2c(C)n(-c3ccccc3)nc2c1=O | nt | nt | nt | -3% | nt | -2%
CC(=O)N1CCN(C(=O)c2cc(S(=O)(=O)NCc3ccccc3)ccc2C)CC1 | -5% | 3 | 13% | -9% | 15% | -3%
COc1cc(Nc2nc(SCC(=O)c3ccc(Br)cc3)nc3ccccc23)cc(OC)c1 | nt | nt | nt | 5.2µM* | nt | 2.9µM*
COc1ccc(Br)c(Cn2c(C)c(C(=O)N(C)Cc3ccc(F)cc3)sc2=O)c1 | nt | -23 | 1% | ? | ? | ?
CCOC(=O)COc1ccc2cc(C(=O)OCC)c(=O)oc2c1 | 2% | -80* | 10% | -16% | 5% | -14%
CCOC(=O)c1sc(Nc2ccc(F)cc2)nc1C | 11% | -21 | -13% | ? | -2% | ?
CC(C)c1ccc(OCc2cc(=O)n3c4c(sc3n2)CCCC4)cc1 | nt | nt | nt | 2% | nt | -4%
CCCCc1ccc(-n2nnnc2SCC(=O)Nc2cc(OC)c([N+](=O)[O-])cc2C)cc1 | 3% | -8 | 1% | ? | 2% | 18µM*
CCC(=O)OC1(C(=O)CCl)[C@@H](C)C[C@H]2[C@@H]3CCC4=CC(=O)C=C[C@]4(C)[C@@]3(F)[C@@H](O)C[C@@]21C (stereo partly specified) | ? | -5 | 24% | -16% | 3% | -8%
Cc1ccc(N=Nc2c(N)nn3c(C)cc(C)nc23)cc1 | -23% | -10 | 23% | ? | 21% | 23µM*
